Measured values from PubChem BioAssay AID493165 (National Center for Advancing Translational Sciences (NCATS), 2011).
Values without a mark were called inactive. Activity calls are given as the source filed them. The call rests on the fitted dose curve; in most records, active means well fitted curve in the direction sought with a large enough effect; inactive means no such curve, though single readings can be large or run the other way.

Assay: Retest of LOPAC molecules that induce DNA re-replication in SW480 adenocarcinoma cells.
Settings: Hoechst DNA content imaging, 48 h; series mostly up to 45.1 µM; activity, positive = re-replication: at the top concentration
Source text: NIH Molecular Libraries Probe Production Network [MLPCN] NIH Chemical Genomics Center [NCGC] MLPCN Grant: Fast Track K99 CA136555 Assay Provider: Melvin DePamphilis, NICHD, NIH Assay Overview Eukaryotic cells normally restrict genome duplication to once per cell division. When this process is aberrant, DNA re-replication occurs when cells reinitiate DNA replication before the first round of replication is complete. DNA re-replication induces the DNA damage response, arrests cell proliferation, and triggers apoptosis. The cell cycle components cyclin A, Cdt-1, Cdc6 and geminin are critical regulators of this process and their misregulation results in DNA re-replication in normal and cancer cells. To identify compounds that induce re-replication in normal cells, an image-based assay was used to measure DNA content of nuclei, as detected by the fluorescent DNA binding dye, Hoechst. Cell nuclei were imaged by a fluorescence scanning plate imager and compounds that induce DNA re-replication were identified by the increase of nuclei with elevated fluorescence intensity.
Assay Protocol Summary For screening, 250 cells in 5 uL/well were dispensed into black clear 1536-well plates (Aurora) using a solenoid-based dispenser. Following transfer of 23 nL compound or DMSO vehicle by a pin tool, the plates were incubated 48 hr at 37 C and 5% CO2. After addition of 1 uL/well Hoescht stain, the plates were incubated 40 min at 37 C, 5% CO2 and total intensity of fluorescent objects (nuclei) were enumerated by an Acumen Explorer Ex3 (TTP LabTech) fluorescence scanning plate imager (405 nm excitation, 500-530 nm emission). Keywords: NIH Roadmap, MLPCN, MLI, MLSMR, qHTS, NCGC, DNA replication, cancer

Q: Which Potency does the source give for `O=c1cc(-c2ccccc2)[nH]c2nc(Cl)ccc12` here?
A: 1.69 µM (active)

Q: For `C[C@@H](Oc1ccc(Oc2cnc3ccc(Cl)cc3n2)cc1)C(=O)O`, which “activity, positive = re-replication” value is on record?
A: -22.5%

Q: With `CCCCCCN(CCCCCC)C(=O)Cc1c(-c2ccc(F)cc2)[nH]c2ccccc12` as the compound, how does the “activity, positive = re-replication” value read?
A: -26.7%

Q: Which Potency does the source give for `COc1cc2c(cc1O)CC[C@@H]1[C@@H]2CC[C@]2(C)[C@@H](O)CC[C@@H]12` here?
A: 6.73 µM (active)

Q: With `CC(=O)O[C@H]1C(=O)[C@@]2(C)C([C@H](OC(=O)c3ccccc3)[C@]3(O)C[C@H](OC(=O)[C@H](O)[C@@H](NC(=O)c4ccccc4)c4ccccc4)C(C)=C1C3(C)C)[C@]1(OC(C)=O)CO[C@@H]1C[C@@H]2O` (stereo not given in full) as the compound, how does the Potency read?
A: 0.169 µM (active)
